# Measured values as given in PubChem BioAssay AID651702 (NMMLSC, 2012).
# Values joined by “and” are separate entries in the source; they are usually repeats but may differ in a detail not shown here. Identical values can stand only once. The campaign covered roughly 360,000 compounds. About 2,400 (0.67%) were called active. For the sample, actives were picked, then their nearest neighbours and some compounds at random. A number with no mark means an inactive call.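 How the source made its calls: active means inhibition above about 55% (limit read from the data); inconclusive means no clear call, values can overlap the other calls; inactive means the rest.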
# Test: LAMP-1 surface exposure blockers, TALL-104 cells – cell-based, flow cytometry, MLPCN library, primary screen (AID 651702)
# Conditions: TALL-104 LAMP-1 surface exposure, at 10 µM, hits give high values, cells stimulated with thapsigargin and PMA
row,Structure (SMILES),inhibition
1,CN(C)CCNC(=O)c1ccc(-c2cn3c(-c4ccc(Oc5ccccc5)cc4)cnc3cn2)cc1,57.2% (active)
2,Cc1cccc(C)c1NC(=O)N1CC(C)OC(C)C1 (stereo unspecified),-0.4%
3,CCOc1ccc(C(C)=O)cc1COC(=O)c1cnc(Cl)c(Cl)c1,57.6% (active)
4,CCCCN1C(=O)/C(=C(/C#N)C(N)=O)c2ccccc21,-1.7%
5,O=C(COc1coc(CN2CCN(c3ccccc3)CC2)cc1=O)Nc1ccccc1F,10.5%
6,COc1cccc(COc2ccc(N(C)S(=O)(=O)c3ccccc3)cc2)c1,72% (active)
7,Cc1cccc(-c2nc3ccc(C(=O)NCCN4CCN(C)CC4)cc3nc2-c2cccc(C)c2)c1,57.4% (active)
8,COc1ccc(C(=O)NCC2CCCO2)cc1S(=O)(=O)NCc1ccc(Cl)cc1 (stereo unspecified),-5.7%
9,Cc1cc2nc3n(c2cc1C)CC1CC(C(=O)NCCC(C)C)N(C)C31 (stereo unspecified),-4.6%
10,NNC(=O)C1CC(O)CN1S(=O)(=O)c1ccc(Cl)cc1 (stereo unspecified),-0.1%
11,C=CCn1c(CCNC(=O)c2ccccc2F)nnc1SCC(=O)Nc1ccc(OC)cc1,-1.4%
12,COc1ccc(-c2cc(C(=O)N(C)Cc3ccccc3)c3ccccc3n2)cc1,74.5% (active)
13,Cc1ccc(N(C(=O)CNC(=O)c2ccco2)C(C(=O)NC2CCCC2)c2ccncc2)cc1 (stereo unspecified),-16.9%
14,Cc1c(C)c2ccc(OCC(=O)N3CCN(c4cccc(Cl)c4)CC3)cc2oc1=O,-2.4%
15,CCOc1cc(CN2CCCC(CO)(Cc3ccc(F)cc3F)C2)ccc1OC (stereo unspecified),11.4%
16,CCc1oc(-c2ccc(OC)cc2)c(C(=O)OCCCCCO)c1C(C)OCCO (stereo unspecified),3.7%
17,O=C(NCC1CCCO1)C(C(=O)c1ccccc1)n1cc(Cl)ccc1=O (stereo unspecified),1.4%
18,CSc1ncccc1C(=O)OCC(=O)N1CCOCC1,0.7%
19,CCOC(=O)C1(C)CCCN(C(=O)c2cccc(Cl)c2)C1 (stereo unspecified),1.7%

row,Structure (SMILES),inhibition
1,COc1ccc(NC(=O)C(C)SCc2ccccc2)cc1 (stereo unspecified),-0.5%
2,O=C(Cn1c[n+](CC(=O)c2ccc([N+](=O)[O-])cc2)cn1)c1ccc([N+](=O)[O-])cc1,0.3% and 0%
3,CSCCC(NC(=O)COc1ccccc1)C(=O)N1CCN(c2cccc(C(F)(F)F)c2)CC1 (stereo unspecified),1.5%
4,COc1ccc(C(O)c2nc(-c3ccc(OC)nc3)cs2)cc1 (stereo unspecified),-0.4%
5,CC1=NOC(=O)/C1=C\c1ccccc1,-7.3%
6,CC(CCc1ccc(O)cc1)NCc1ccc(Cl)cc1Cl (stereo unspecified),3.5%
7,O=C(/C=C/Sc1ncn[nH]1)c1ccc(Cl)cc1,69% (active)
8,CCCC(NC(=O)c1ccccc1)c1nc2ccccc2n1Cc1ccc(C(=O)OC)o1 (stereo unspecified),0.5%
9,CCCCCC(O)(CCN1CCCCC1)c1ccccc1 (stereo unspecified),1.7%
10,COc1ccc(S(=O)(=O)N2CCN(CC(=O)N3c4ccccc4CC3C)CC2)cc1OC (stereo unspecified),6.4%
11,COc1ccc(NC(=O)C(c2ccncc2)n2c(=O)c(-c3cc4ccccc4[nH]3)nc3ccccc32)cc1 (stereo unspecified),19.8%
12,O=C(Cc1ccc(NC(=O)C2CCCN(C(=O)CCc3ccccc3)C2)cc1)Nc1ccc(C(=O)N2CCOCC2)cc1 (stereo unspecified),-2%
13,CCCN(CCC)c1nc2c(C)cccn2c(=O)c1/C=C1/SC(=S)N(Cc2ccco2)C1=O,57.2% (active)
14,Oc1ccc2ccccc2c1N=Nc1nccs1,61.9% (active)
15,Cc1ccc(C)c(NC(=O)CCC(=O)N/N=C2/CC(=O)CC(C)(C)C2)c1,3.3%
16,COc1cc(OC)c(C(=O)OC(C)C(=O)Nc2cc(C(F)(F)F)ccc2Cl)cc1OC (stereo unspecified),0.8%
17,COc1ccc(C2C(C(C)=O)=C(O)C(=O)N2CCc2c[nH]c3ccccc23)cc1 (stereo unspecified),0.4%
18,COc1cccc(-c2sc3ccc(OC)cc3c2-c2ccc(OCCN3CCCCC3)cc2)c1,14.7%
19,COc1ccc(OCc2nnc3n2N=C(c2ccccc2)C(CC(=O)O)S3)cc1 (stereo unspecified),32.9%

row,Structure (SMILES),inhibition
1,Cc1cccc(NC(=O)C2CC(=O)OC23CCCC3)c1 (stereo unspecified),3.1%
2,CCc1ccc(-c2cc(C(=O)NN3CCN(C)CC3)c3ccccc3n2)cc1,-2.9%
3,CCCCCn1nnnc1-c1nc2cc3ccccc3cc2[nH]c1=O,56.3% (active)
4,O=S(=O)(Nc1ccc2ccccc2c1)N1CCCCC1,-2.7%
5,CC1CCCCC1NC(=O)Cn1c(=O)cnc2ccccc21 (stereo unspecified),25.2%
6,CC(=O)Nc1ccc(NC(=O)CN2CCCC(C)C2)c(Cl)c1 (stereo unspecified),1.3%
7,Cc1cc(F)ccc1NC(=O)C(C)n1c2ccccc2c2nc(=O)cc(C)n21 (stereo unspecified),0.1%
8,O=S(=O)(c1ccccc1)N(Cc1cccc(F)c1)c1ccccc1,65.4% (active)
9,CCCn1nc(C(=O)Nc2ccc3nc(C)sc3c2)c2ccccc2c1=O,-2.4%
10,CN(c1ccccc1)S(=O)(=O)c1ccc(NC(=O)COc2ccccc2)cc1,16.3%
11,CCOc1ccc(CN2CCN(Cc3c[nH]c4ccccc34)CC2)cc1,35.2%
12,CN(C)c1ccc(N/C=C/C(=O)C(F)(F)F)cc1,0.5%
13,O=C(NCC(F)(F)F)Nc1nnc(C(F)(F)F)s1,4.2%
14,CC1CCC(CN2CCN=C2N(C)C)CC1 (stereo unspecified),8.2%
15,Cc1nc(-c2ccc(Cl)cc2)sc1C1(C)CC(c2ccccc2F)=NO1 (stereo unspecified),5.5%
16,OC(CNCC1CCCO1)Cn1c2ccc(Br)cc2c2cc(Br)ccc21 (stereo unspecified),41.3%
17,O=C(Cc1csc(Nc2nc(=S)[nH]c3ccccc23)n1)NCCCN1CCN(c2cccc(Cl)c2)CC1,56.9% (active)
18,C/C=C/c1ccc(OCC(O)CN2CCCCCCC2)c(OC)c1 (stereo unspecified),-1%
